# KKLEB tox: cytotoxicity in KKLEB CF airway cells, primary screen, cytotoxicity control for CF NF-kB inhibitor project, cell-based, uHTS, fluorescence assay plates | activity change (cytotoxicity), % at 5 µM | actives 0.36% (n = 360,000) | KKLEB CF airway cells viability, ATPlite luminescence, overnight; hits give low values; cells stimulated with P. aeruginosa culture filtrate;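 active means corrected activity change at or below -50% at 5 µM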
# CF NFkB block: inhibitors of PAF-induced NF-kB signaling, primary screen, cell-based, GFP fluorescence, uHTS; actives 0.86% (n = 360,000); inhibition, % at 5 µM; KKLEB NF-kB-GFP reporter, GFP fluorescence overnight; AID 588850, 2011;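 active means at least 50% inhibition at 5 µM, scaled per plate between neutral and stimulator controls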;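 further: PAF is a Pseudomonas aeruginosa culture filtrate used as stimulus; plate controls were PAF-stimulated DMSO wells for no effect and unstimulated DMSO wells for full effect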
# TRPM1 prom inh: inhibitors of MITF-dependent TRPM1 promoter reporter, primary screen, cell-based, SK-MEL-5, single point, luciferase; SK-MEL-5 TRPM1 promoter luciferase, 24 h; inhibition, % at 12.5 µM; actives 0.83% (n = 330,000); AID 488899, 2010;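 active means mean inhibition across replicates of 60% or more, whatever share of single replicates reaches that level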
# HIF-2a block: HIF-2a reporter inhibitors, primary screen, luminescence, 786-0 RCC cells; 786-0 RCC cells HIF-2a reporter, luciferase luminescence, overnight; inhibition, % at 18.8 µM; actives 0.72% (n = 360,000);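 active means inhibition of the luminescence signal of 40% or more relative to plate controls, in a single-dose primary screen at 18.75 µM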
# Peg3 prom inh: Peg3 promoter-driven luciferase inhibitors, primary screen, cell-based, HeLa, luciferase luminescence | HeLa PEG-Prom luciferase reporter, overnight | inhibition, % at 20 µM | actives 1.7% (n = 360,000);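 active means inhibition of at least 50% at 20 µM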
# CHOP inhibitor: inhibitors of CHOP promoter induction, primary screen, cell-based, unfolded protein response, luciferase reporter; CHO-K1 CHOP-promoter luciferase, tunicamycin-induced, 15-18 h; inhibition, % at 10 µM; actives 3.8% (n = 220,000); AID 2732, 2010;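 active means compounds that reduced the stress-induced luciferase reporter signal by more than about 70% of percent inhibition, limit read from the data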;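 further: 0% = tunicamycin plus vehicle and 100% = wells without tunicamycin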
# An asterisk follows results filed as active; . = no result given. Only some compounds are listed: those with a hit (about 4.3% of all), similar ones and a draw of the others.
SMILES,KKLEB tox,CF NFkB block,TRPM1 prom inh,HIF-2a block,Peg3 prom inh,CHOP inhibitor
Cc1ccc(NC(=O)c2ccc([N+](=O)[O-])o2)cc1C,-62.7*,81.8*,21.9,-17.3,96.9*,-53.9
CN(C)CCC1(C2=CCCC2)CC/C(=C/c2ccc(Cl)cc2)C1=O (configuration not stated),9.5,-10.8,-9.6,-11.7,95.3*,.
CCOC(=O)CSc1nc(C)cc(C)c1C#N,-1.5,7.1,6.3,-7.7,-22.6,-1.3
O=C(COC(=O)c1ccccc1C(F)(F)F)NC(=O)NCc1ccco1,-11.5,0.3,1.4,-1.6,-8.7,.
CCN(C(=O)c1cc2c(C)nc3ccccc3c2o1)c1cc(Cl)ccc1OC,-8.8,29.9,12.9,19.2,25.9,59.2
CC(C)CCNC(=O)Cc1csc(-c2ccccc2)n1,2.0,-3.6,4.1,-15.2,-1.9,4.0
CCCCCc1nnc(NC(=O)NS(=O)(=O)c2ccc(C)cc2)s1,-1.5,-15.5,5.9,11.7,0.9,.
CCc1ccc2nc(NC(=O)c3ccc(N4C(=O)CCC4=O)cc3)sc2c1,10.8,10.5,0.3,-154.1,-119.4,80.5*
Cn1c(=N)n(CC(=O)c2ccc(Cl)c(Cl)c2)c2ccccc21,-32.8,-27.9,54.3,-61.8,80.8*,.
Oc1ccc(CN2CCc3ccccc3C2)c2cccnc12,-14.0,16.7,71.0*,-13.1,94.5*,56.2
O=C1C(C2=C(O)c3ccccc3C2=O)=Nc2ccccc21,-9.1,19.5,65.8*,-22.4,24.3,22.3
O=c1c2ccccc2sn1-c1ccc(F)cc1,-9.2,31.8,9.1,-93.5,-65.4,.
COC1=CC(=O)C(OC)=C(OC)C1=O,14.2,58.5*,0.8,14.2,62.6*,.
Cc1cccc(NC(=O)COc2ccc3c(c2)CCC3)n1,-2.9,-2.1,-105.5,-275.5,-241.4,.
CCOc1cccc(CNCCO)c1OCc1ccc(Cl)cc1,4.2,4.5,-12.8,13.9,7.0,29.7
O=C(NCCC1=CCCCC1)c1cccc2c1C(=O)N(C1CCCCC1)C2,19.7,-8.6,9.0,11.3,29.9,84.8*
CC(=O)Nc1cccc(-c2ccnc3c2CC(C)(C(=O)NCC2CC2)O3)c1 (configuration not stated),-6.9,-0.5,.,7.3,22.9,.
C[C@@H]1CN([C@H](C)CO)C(=O)c2cc(NS(=O)(=O)c3ccc(F)cc3)ccc2O[C@@H]1CN(C)Cc1ccc(Cl)c(Cl)c1,13.2,-4.5,0.4,-14.6,52.4*,.
CNC(=S)NC1(C)CCS(=O)(=O)C1 (configuration not stated),3.8,-18.4,-20.6,13.3,9.5,11.1
CCCC1NC(=O)c2cc3ccccc3cc2-n2c1nc1ccc(F)cc1c2=O (configuration not stated),-4.6,17.0,.,5.3,26.9,.
C/C(=N\NC(=O)c1c(C)nc2ccccn12)c1ccccc1F,5.0,-11.4,-1.4,-7.6,1.6,.
Cc1ccccc1NC(=O)C1CCN(S(=O)(=O)c2cccc3nonc23)CC1,9.4,-10.7,2.4,9.0,11.2,.
O=C(Oc1ccc(Cl)c2cccnc12)N1CCOCC1,-1.1,2.6,-0.7,5.3,-0.3,1.9
CCCc1cc(=O)oc2cc(C)cc(OCC(=O)Nc3cccnc3)c12,-3.3,-17.8,2.7,12.4,86.9*,.
N#Cc1ccc(OCC(=O)NCC(c2cccs2)N2CCOCC2)cc1 (configuration not stated),11.2,13.7,12.5,8.8,6.3,.
SMILES,KKLEB tox,CF NFkB block,TRPM1 prom inh,HIF-2a block,Peg3 prom inh,CHOP inhibitor
Oc1[nH]c2ccc(Br)cc2c1N=NC(=S)NCC1CCCO1 (configuration not stated),2.1,-0.8,28.9,8.5,33.3,94.5*
Cc1ccc(S(=O)(=O)NCCCCCC(=O)Nc2c(C)n(C)n(-c3ccccc3)c2=O)cc1,-4.0,9.0,-5.6,6.1,18.1,17.8
CC(=O)N1CCCC(C)(C(=O)Nc2cccc(OC(C)C)c2)C1 (configuration not stated),-3.2,7.9,.,2.7,8.9,.
O=C(Nc1ccccc1)Nc1nnc(Cc2ccc([N+](=O)[O-])cc2)s1,-4.3,20.6,3.3,7.0,24.6,90.3*
Cc1ccc(-c2csc(=Nc3cccnc3)n2CCCN2CCCC2=O)cc1C,-2.1,-2.3,20.5,10.1,4.1,18.5
CCOC(=O)C1=C(NC(=S)NC(=O)c2ccccc2)c2ccccc2CC1C(C)C (configuration not stated),-5.3,10.9,1.8,5.0,34.2,89.1*
O=c1ccc2c([nH]1)CCCCCCCCCC2,4.8,-3.1,3.5,29.7,53.9*,.
O=C(Nc1nc(-c2ccccc2)cs1)c1ccc2c(=O)n3c(nc2c1)CCCCC3,16.5,3.6,55.9,-59.8,74.2*,27.6
COc1ccc(N(CC(=O)NCCSc2ccccn2)S(=O)(=O)c2ccccc2)c(OC)c1,-1.8,-2.9,6.4,-5.2,9.8,.
O=C(Cn1nnc(-c2ccccc2Cl)n1)N/N=C/c1ccc2c(c1)OCO2,2.0,7.9,-2.5,-21.3,-1.2,76.2*
CC(=O)OC1C(N2CCCCC2)c2c(ccc(/C=C/C(=O)N3CCCCC3)c2O)OC1(C)C (configuration not stated),3.0,1.2,13.7,-7.9,12.7,76.8*
Cc1ccc2sc(N(CCCN(C)C)C(=O)c3ccc(Br)s3)nc2c1C,-2.4,18.8,-20.4,-10.7,62.5*,68.7
O=C(O)c1ccccc1CC(CCc1ccccc1)C(=O)O (configuration not stated),8.0,-13.9,-2.9,8.9,13.8,.
O=C(CNc1cccc(Cl)c1)c1ccc(Cl)cc1,-3.2,-20.7,-46.9,-34.0,-20.8,74.9*
CCCc1ccc(S(=O)(=O)N2CCN(C(=O)CN3C(=O)NC(C)(C4CC4)C3=O)CC2)cc1 (configuration not stated),-8.1,13.5,.,7.8,1.3,.
CCn1cnc2sc(-c3ccccc3)cc2c1=O,2.9,-12.0,-40.2,-265.7,-362.5,-6.4
Cc1ccc2nc(-c3ccc(NC(=O)Cc4cccs4)cc3)[nH]c2c1,-21.9,17.1,-45.8,-166.3,9.7,79.4*
N#Cc1ccc(-c2ccc(F)cc2)nc1Oc1ccc(F)cc1,-14.7,-2.4,7.0,20.6,23.2,81.3*

# Compound activity deposited in PubChem by several laboratories.
